The nature of test [1]: Cellular Toxicity (caspase-3) SK-N-SH (AID 661).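 Also: 0% = DMSO basal and 100% = 10 µM staurosporine.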 Put shortly: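 Cells were seeded and incubated 5 hr at 37 °C, dosed with compound over a concentration range for 16 hr, then given Caspase-Glo 3/7 reagent for 1 hr at room temperature before luminescence reading.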
Test [2] in a line: Cell Viability - LYMP1-002 - Assay at 16 hr (AID 948).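 Also: 0% = DMSO alone and full effect = 92 µM tetraoctylammonium bromide.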 Put shortly:
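LYMP1-002 human lymphoblastoid cells, 2500/well, were treated with compounds for 16 hr at 37 C in complete medium. Viability was read as intracellular ATP by CellTiter-Glo luminescence, and AC50 was derived from a Hill fit to concentration-response data.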

A short description of test [3]: Cell Viability - LYMP1-003 - Assay at 24 hr (AID 963).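 Also: plate controls were DMSO only for no effect and tetraoctylammonium bromide positive control for full effect.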 Put shortly:
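Cytotoxicity is scored as a concentration-dependent fall in ATP-linked luciferase signal in human lymphoblastoid LYMP1-003 cells treated 24 hr at 37 C in complete culture medium.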

Test [4] is described as follows: Cell Viability - LYMP1-003 - Assay at 40 hr (AID 964). Also: series mostly up to about 92 µM; % is scaled to controls: 0 for no effect and ±100 for the full control effect; nearly all actives have a fitted effect of over 60% in size. Put shortly: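 Luminescent ATP signal (CellTiter-Glo) served as the viability read-out after 40 hr compound treatment of human lymphoblastoid LYMP1-003 cells at 37 C. Decreases in ATP were fitted with the Hill equation to give AC50.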
The nature of test [5]: Cell Viability - LYMP2-003 (AID 965).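 Also: cells exposed to compounds for 24 h before reading; 0% = DMSO only and full effect = 92 µM tetraoctylammonium bromide; nearly all actives have a fitted effect of over 50% in size.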 An outline of the steps: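 Human lymphoblastoid LYMP2-003 cells, 2500/well, exposed to compounds for 24 h at 37 C in complete medium. Viability read as intracellular ATP by CellTiter-Glo luminescence; AC50 from Hill-equation fits of qHTS concentration-response data.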
The nature of test [6]: Cell Viability - LYMP2-009 (AID 968). Also: nearly all actives have a fitted effect of over 55% in size. Also: potency is read from the fitted curve at half-maximal effect.
Test [7] is described as follows: Cell Viability - LYMP2-011 (AID 969).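 Also: 0% = DMSO only and full inhibition = 92 µM tetraoctylammonium bromide; nearly all actives have a fitted effect of over 60% in size.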 An outline of the steps: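 In this qHTS cytotoxicity format, compounds are tested across concentrations on human lymphoblastoid cells in complete medium for 24 hours at 37 C. Viability is taken as cellular ATP measured by luciferase luminescence.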
Test [8] in a line: Cell Viability - LYMP2-013 (AID 970). Also: nearly all actives have a fitted effect of over 55% in size. Also: potency is read from the fitted curve at half-maximal effect. Put shortly: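 Cytotoxicity is scored as a concentration-dependent drop in intracellular ATP in human lymphoblastoid cells after 24 hr compound exposure at 37 C. ATP is quantified by luciferase luminescence, and AC50 values come from Hill-equation modeling.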
Test [9] is described as follows: Cell Viability - LYMP2-017 (AID 972). Also: series mostly up to about 92 µM; % is scaled to controls: 0 for no effect and ±100 for the full control effect; nearly all actives have a fitted effect of over 55% in size. Put shortly: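 Cytotoxicity is scored as a concentration-dependent drop in cellular ATP in a human lymphoblastoid line after 24 hr treatment at 37 C. Values are AC50s from Hill-equation modelling.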
Test [10] can be described thus: Cell Viability - LYMP2-002 (AID 977).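 Also: series mostly up to about 92 µM; compound exposure lasted 24 h at 37 °C; plate controls were DMSO only for no effect and 92 µM tetraoctylammonium bromide for full effect.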 Put shortly: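 In this qHTS viability screen, 2500 human lymphoblastoid cells per well receive compound for 24 hr at 37 C, and luciferase-based ATP luminescence gives the viability signal. Tetraoctylammonium bromide serves as positive control.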
The target in test [11] is Retinoic acid receptor RXR-alpha (Homo sapiens) (UniProt P19793). In words: qHTS assay for small molecule agonists of retinoid X receptor alpha signaling (AID 588544; calls by dose curve;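 also: 0% = DMSO basal wells and 100% = reference agonist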).
Test [12] shares this target. Description: qHTS assay for small molecule antagonists of retinoid X receptor alpha signaling (AID 588546; active = well fitted inhibition curve with a large enough effect in the signal ratio, with a control signal flat, not every such curve was filed as active; the % refers to the signal ratio;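 also: cells stimulated with 9-cis-retinoic acid as agonist; % is scaled to controls: 0 for no effect and ±100 for the full control effect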). The note with it: HEK293T RXRa-UAS-bla, beta-lactamase ratio, antagonist mode. Put shortly: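 Beta-lactamase reporter inhibition, read as CCF4 fluorescence ratio (ex 405, em 460/530 nm) after 2 h at RT. HEK293T UAS-bla cells, 2500/well, were stimulated with 9-cis-RA at 500 or 100 nM final alongside test compound for 18 h at 37 C.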

A short description of test [13]: qHTS assay for small molecule activators of the p53 signaling pathway (AID 651743; active = well fitted activation curve with a large enough effect in the signal ratio, not every such curve was filed as active; the % refers to the signal ratio; also: series mostly up to about 92 µM; % of control where 0% means no effect). The note with it: HCT-116 p53RE-bla, beta-lactamase FRET ratio, 16 h; activation: stronger effect = higher value. An outline of the steps: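 Agonist-mode quantitative HTS in HCT-116 cells carrying a p53-response-element beta-lactamase reporter; 16 h compound treatment at 37 C, then FRET substrate loading for 2 h at room temperature and fluorescence read.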

The nature of test [14]: Cellular Toxicity (caspase-3) HUV-EC-C (AID 656).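 Also: 0% = DMSO basal and 100% = 100 µM tamoxifen.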 An outline of the steps:
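HUV-EC-C cells (1000/well) in complete medium, compound-treated 16 h at 37 °C; caspase-3/7 activity read by Caspase-Glo 3/7 luminescence. Normalized to DMSO (basal) and 100 uM tamoxifen (100%); AC50 from Hill-equation concentration-response fits.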

A short description of test [15]: Cellular Toxicity (caspase-3) SHSY5Y (AID 657). Put shortly: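 SH-SY5Y human neuroblastoma cells, 1500/well, exposed to compound for 16 hours at 37 °C in complete medium. Caspase-3/7 activity read by Caspase-Glo luminescence after 1 hr at room temperature, normalized to DMSO and 10 uM staurosporine; AC50 from Hill fit.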
The nature of test [16]: Cellular Toxicity (caspase-3) H-4-II-E (AID 663).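 Also: cells exposed to compound for 16 hr before readout; 0% = DMSO basal and 100% = 100 µM tamoxifen.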 The note with it: Potency: caspase-3 activation. Put shortly: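 Caspase 3/7 activation measured in H-4-II-E cells in complete culture medium after 16 hr treatment at 37 °C, using luciferase-coupled substrate readout; AC50 values come from Hill-equation fits of normalized concentration-response data.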
Test [17] is described as follows: Cell Viability - LYMP2-023 (AID 975).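 Also: series mostly up to about 92 µM; plate controls were DMSO only for no effect and 92 µM tetraoctylammonium bromide control for full effect; nearly all actives have a fitted effect of over 55% in size.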 Put shortly: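 Steps: seed 2500 human lymphoblastoid cells per well, incubate 5 hr at 37 C, add compound for 24 hr at 37 C, add CellTiter-Glo, hold 30 min at room temperature, read luminescence. AC50 derived by Hill modelling.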
Test [18] is described as follows: Cell Viability - LYMP2-012 (AID 982).
Test [19] is described as follows: qHTS assay for small molecule agonists of the antioxidant response element (ARE) signaling pathway measured by Nrf2-dependant transcriptional activity - cell viability counter screen (AID 720653; active = well fitted curve in the direction sought with a large enough effect in the repeat runs; an effect the other way counts as inactive or inconclusive; also: % is scaled to controls: 0 for no effect and ±100 for the full control effect). The following applies: ARE-bla HepG2 viability, CellTiter-Glo ATP luminescence, 16 h; stronger effect = lower value. An outline of the steps:
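ARE-bla HepG2 cells (2,000/well) rested 5 hrs at 37C/5% CO2, then exposed to compounds in DMSO for 16 hrs. Viability was read in the same wells as intracellular ATP by luminescence, 30 min at room temperature after reagent addition.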

Test [20] can be described thus: MultiTox-Fluor Cytotoxicity Assay - LYMP1-002 - Dead Cells (AID 960).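 Also: 0% = DMSO and 100% = tetraoctylammonium bromide; nearly all actives have a fitted effect of over 60% in size.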 Put shortly: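 Cells were plated, rested 5 hr, then treated with compound dilution series for 16 hr at 37 C. After adding substrate reagent and 60 min at room temperature, dead-cell protease fluorescence gave concentration-response curves fitted by the Hill equation.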

Structures are written as SMILES. “And” between values parts separate entries of the source, which are not always exact repeats. Equal entries are not always repeated. A number with no mark means an inactive call. Inconclusive results are not listed. The source made the active and inactive calls. Unless noted, calls follow the shape of the dose curve; as a rule, active = well fitted curve in the direction sought with a large enough effect; inconclusive = small, poorly fitted or top-dose-only effect, or another doubt; inactive = no such curve, though single readings can be large; an effect the other way counts as inactive or inconclusive.

Sequence of Retinoic acid receptor RXR-alpha (Homo sapiens) (P19793 whole entry, looked up): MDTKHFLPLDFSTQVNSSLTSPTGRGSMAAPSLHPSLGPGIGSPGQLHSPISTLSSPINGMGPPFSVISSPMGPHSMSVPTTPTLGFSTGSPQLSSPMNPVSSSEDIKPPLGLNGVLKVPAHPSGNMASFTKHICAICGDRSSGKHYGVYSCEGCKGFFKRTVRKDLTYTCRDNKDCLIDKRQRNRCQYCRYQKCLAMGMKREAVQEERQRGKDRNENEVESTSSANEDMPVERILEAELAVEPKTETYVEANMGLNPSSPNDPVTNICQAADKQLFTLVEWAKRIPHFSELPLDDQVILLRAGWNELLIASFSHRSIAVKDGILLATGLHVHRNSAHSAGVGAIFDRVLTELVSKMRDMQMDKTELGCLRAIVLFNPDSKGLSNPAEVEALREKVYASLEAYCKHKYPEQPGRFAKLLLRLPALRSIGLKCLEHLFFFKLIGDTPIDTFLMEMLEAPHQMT

On to `Cc1cc(-c2cc(C)c(N)c(C)c2)cc(C)c1N`, for which the Potency entry in test [1], in [4], in [5], in test [6], in [7] and in test [8] was “inactive” throughout. The Potency result in test [9] and in test [10] was “inactive” throughout. Further, the compound was called inactive in test [2], in test [3] and in [11]. Besides, the max response in test [12] was -4.04%. In addition, the activation in [13] is -3.17%.
`Oc1cc(Cl)cc(Cl)c1`: the outcome in test [14], in test [15], in [2] and in test [11] was inactive. In addition, the Potency result in [1], in test [16], in test [7], in [17], in test [10] and in [18] was “inactive” throughout. In [13], the activation is 1.86%. In addition, the max response in [19] was -11.3%.
`OCCCCO`: the outcome in test [14], in test [15] and in test [3] was inactive. Moreover, the Potency result in test [1], in [16], in [20], in [4], in [5] and in test [6] was “inactive” throughout. In addition, the Potency result in test [7], in [8], in [17], in test [10] and in test [18] was “inactive” throughout. The values for the max response in test [12] and in test [19] were -1.35% and -2.13%, respectively. Besides, the activation in [13] is -4.12%.
For the compound `Nc1ccc(-c2ccc(N)cc2)cc1`, the call in test [15], in test [2] and in [3] was inactive. Besides, the Potency result in [1], in test [16], in [20], in test [5], in test [7] and in test [8] was “inactive” in each case. The Potency result in test [9], in test [17], in test [10] and in test [18] was “inactive” each time. The max response in test [12] is 0.312%; in [19], -3.71%. Moreover, the activation in test [13] is -1.06%.
Consider `Nc1ccc([N+](=O)[O-])cc1[N+](=O)[O-]`, for which the compound was classed as inactive in test [14], in [15], in test [3] and in [11]. The Potency entry in test [16], in test [20], in test [4], in test [5], in test [6] and in test [7] was “inactive” in each case. The Potency entry in test [8], in test [9], in test [17], in test [10] and in test [18] was “inactive” in each case. Moreover, in test [19], the max response was -10.3%.
Turning to `O=Cc1ccc2c(c1)OCO2`, the outcome in test [15], in test [2], in test [3] and in test [11] was inactive. The Potency entry in test [1], in [16], in [20], in test [4], in test [5] and in test [6] was “inactive” in each case. Besides, the Potency entry in [8], in [9], in test [17] and in test [18] was “inactive” each time. Besides, in [12], the max response is -12.4%.
As for `CCOP(=S)(OCC)SCCSCC`, the compound was classed as inactive in [14], in [15], in [2] and in test [11]. Moreover, the Potency entry in test [1], in test [16], in test [20], in test [4], in test [5] and in test [6] was “inactive” each time. In addition, the Potency entry in test [7], in test [8], in test [9], in [17], in test [10] and in test [18] was “inactive” each time. In [12], the max response was -3% and -2.15%. Besides, the activation in test [13] was -1.38% and -6.24%.
Regarding `c1ccc(OCC2CO2)cc1` (configuration not stated), the result in test [14], in [15], in test [2], in [3] and in [11] was inactive. The Potency result in test [1], in test [20], in test [4], in test [5], in test [6] and in test [7] was “inactive” each time. For the same compound, the Potency entry in [8], in test [9], in [17], in test [10] and in test [18] was “inactive” throughout. In test [12], the max response was -20.9%. The activation in test [13] was -2.65%.
Regarding `Cc1ccc(N)c(N)c1`, the compound was classed as inactive in [14], in test [15], in test [2] and in test [11]. The Potency result in test [1], in test [16], in test [20] and in test [17] was “inactive” throughout. The Potency in [6] was 25.1 µM (active); in test [8] it was 39.8 µM (active). Besides, in test [13], the activation was -0.898%.
With `O=[N+]([O-])c1cccc(O)c1`, the compound was called inactive in [14], in test [15], in [3] and in test [11]. In addition, the Potency result in test [1], in [16], in test [7], in test [8], in [9] and in [10] was “inactive” each time. For the same compound, the Potency entry in test [18] was “inactive”. The max response is -5.97% in test [12] and -0.267% in test [19]. In addition, in [13], the activation is -2.9%.
Consider `Nc1ccc(Oc2ccc(N)cc2)cc1`, for which the outcome in [14], in test [15] and in [3] was inactive. Moreover, the Potency result in test [1], in test [16], in test [20], in test [4], in test [5] and in test [6] was “inactive” in each case. Also, the Potency entry in test [7], in [8], in test [9], in [17] and in test [10] was “inactive” each time. Further, the max response in test [12] is 4.6% and -3%; in [19], -2.21% and -13%. Besides, the activation in test [13] is -4.54% and -10.7%.
As to `O=C(Cl)c1ccccc1F`, the compound was called inactive in test [14], in [15], in test [2], in [3] and in test [11]. In addition, the Potency result in test [1], in [20], in test [4], in [5], in test [6] and in test [7] was “inactive” throughout. In addition, the Potency entry in test [8], in test [9], in [17], in test [10] and in [18] was “inactive” in each case. Also, the max response in test [12] was 13.4%. Moreover, in [13], the activation was -0.282%.
Consider `Oc1ccc(Cl)c(Cl)c1Cl`, for which the result in test [14], in test [15], in [2], in [3] and in [11] was inactive. The Potency entry in test [1], in [16], in [20], in test [5], in [6] and in [7] was “inactive” in each case. Further, the Potency result in test [8], in test [9], in test [17], in [10] and in test [18] was “inactive” each time. Besides, in test [13], the activation is -0.769%. Moreover, in test [19], the max response is 13.8%.
With `O=c1ccc(=O)[nH][nH]1`, the call in [15], in [2] and in test [3] was inactive. Also, the Potency result in test [1], in test [16], in test [20], in test [4], in test [6] and in test [7] was “inactive” throughout. For the same compound, the Potency result in test [9], in [17] and in test [10] was “inactive” each time. In addition, the max response in test [12] was -4.77% and 2.87%. For the same compound, the activation in [13] was -0.833% and -3.13%.

Source of the values: PubChem BioAssay (NCATS).
